Source: the supplement of paper PMC12636033
± gives the standard deviation of the averaged measurements. Whole data set: some 33,000 sequences, median “E-score (rank enrichment, -0.5 to 0.5)” near -0.0043, cut for the highest 2% near 0.24. What follows is part of a selection rich in the highest values, with near analogues and random picks from the rest.

tested on: 2Sp-muMax20 (muMax20 with two 2,6-bis(methyl)pyridine Cys staples); test: PBM 8-mer E-score (E-score (rank enrichment, -0.5 to 0.5)); higher = stronger preferential binding
Method: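 Protein binding microarray (universal PBM chip covering all 10-mers in fixed probe flanks) with chemically synthesized human Max(13-93) bHLH-LZ analogs (not full-length Max) bearing noncanonical residues (hArg, Tha, Aib, Nle at 65) and aromatic Cys staples. Read-out per 8-mer (and its reverse complement): E-score (rank-based enrichment, -0.5 to 0.5) and Z-score of median probe intensity.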

Row | Sequence | PBM 8-mer E-score
1 | AACCACGA | 0.118 ± 0.035
2 | AATTATGC | 0.202 ± 0.025
3 | TACATGCA | 0.222 ± 0.018
4 | AGGGGTTG | 0.258 ± 0.045
5 | TATATAAA | 0.275 ± 0.019
6 | TAGCGGCA | -0.00468 ± 0.025
7 | ACATAGCA | 0.236 ± 0.05
8 | CTCATTAA | 0.273 ± 0.031
9 | CATAGCAA | 0.199 ± 0.072
10 | CATTCGAC | -0.0616 ± 0.11
11 | GTATTGAA | 0.132 ± 0.089
12 | AAATAACG | 0.289 ± 0.022
13 | ACGCTACA | 0.161 ± 0.04
14 | ATAACTTA | 0.14 ± 0.043
15 | CCCCCTTC | -0.195 ± 0.12
16 | ACACATGA | 0.0699 ± 0.082
17 | CCAATCCA | 0.00702 ± 0.16
18 | CAGTGGCA | -0.004 ± 0.031
19 | AGAAGGTC | 0.126 ± 0.039
20 | AACGCGTA | -0.0641 ± 0.026
21 | AGAACGCA | -0.0651 ± 0.016
22 | GCGCGCTA | 0.235 ± 0.021
23 | ACAGGACC | -0.187 ± 0.045
24 | CTGTAATA | 0.134 ± 0.074
25 | ATATGTTA | 0.229 ± 0.027

Row | Sequence | PBM 8-mer E-score
26 | CTACAAGC | -0.0442 ± 0.059
27 | GTATTAAA | 0.134 ± 0.014
28 | ACCGCCCT | -0.0858 ± 0.06
29 | CTCCTCTA | -0.151 ± 0.013
30 | GCACGTGC | 0.472 ± 0.0076
31 | ATTCTCAC | 0.0448 ± 0.078
32 | TGCCCCCA | -0.0389 ± 0.018
33 | ACCTCCAC | -0.105 ± 0.0033
34 | GACTAACA | 0.0143 ± 0.0082
35 | ACTTGGCG | -0.143 ± 0.14
36 | CTAAATAA | 0.126 ± 0.07
37 | ATACAGTA | 0.259 ± 0.013
38 | ACACACTA | 0.158 ± 0.0088
39 | GAAACGGC | -0.0635 ± 0.06
40 | CGACGTGA | 0.063 ± 0.051
41 | CCACTTTC | 0.123 ± 0.028
42 | AACAGTAC | 0.0773 ± 0.0098
43 | CTCCCCCC | -0.0388 ± 0.051
44 | AGATTGTC | -0.0414 ± 0.0031
45 | AGGTGGCA | -0.0941 ± 0.015
46 | ATGTTTAC | 0.243 ± 0.073
47 | CAAGACGG | -0.109 ± 0.028
48 | CATGTTTC | 0.0659 ± 0.0045
49 | CGCGCAGC | -0.126 ± 0.023
50 | CGATATAC | 0.0494 ± 0.11

Row | Sequence | PBM 8-mer E-score
51 | ATGTATAA | 0.277 ± 0.046
52 | GATAATCA | 0.291 ± 0.0043
53 | TATAAAAA | 0.307 ± 0.015
54 | GTTAATGA | 0.181 ± 0.1
55 | AAAGTATT | 0.223 ± 0.0032
56 | ATTCTAGG | -0.0261 ± 0.025
57 | CAAGCTGA | 0.0436 ± 0.058
58 | AGGAGTTA | 0.109 ± 0.0086
59 | CAAATTTC | 0.236 ± 0.031
60 | AGACCAAC | -0.0312 ± 0.013
61 | ATAAAGCA | 0.241 ± 0.014
62 | CAAATGTG | 0.0759 ± 0.025
63 | CGAAGAAA | 0.223 ± 0.059
64 | ACTGCCAA | 0.0746 ± 0.053
65 | AAGCATGC | 0.309 ± 0.047
66 | AAGGCCTG | -0.212 ± 0.061
67 | GGCGTCAC | 0.0505 ± 0.091
68 | TATCCCGA | -0.0363 ± 0.017
69 | AAAATCAG | 0.0292 ± 0.03
70 | CTCCTGCA | -0.0859 ± 0.085
71 | ATGTGGCG | 0.0809 ± 0.017
72 | ACGCGCGT | 0.397 ± 0.0075
73 | ACTGTGGC | -0.025 ± 0.13
74 | TAACGTGA | 0.093 ± 0.036
75 | ATGCGATC | 0.00891 ± 0.016

Row | Sequence | PBM 8-mer E-score
76 | CACCATTA | -0.0267 ± 0.11
77 | GTATTAGA | 0.182 ± 0.073
78 | ATTATATG | 0.198 ± 0.017
79 | AATAACTA | 0.155 ± 0.038
80 | TAACGAAA | 0.0771 ± 0.12
81 | GACTATAC | 0.141 ± 0.068
82 | GCCTTGAC | -0.0306 ± 0.049
83 | AAGGTGAT | 0.157 ± 0.033
84 | ATTAATCC | 0.0916 ± 0.0058
85 | CCATATGG | 0.295 ± 0.008
86 | ATATAACA | 0.184 ± 0.057
87 | TGCATTAA | 0.285 ± 0.014
88 | CCCAATTA | 0.203 ± 0.057
89 | ACACAAAA | 0.172 ± 0.045
90 | ACGTGATA | 0.222 ± 0.02
91 | AGCACCGC | -0.216 ± 0.056
92 | CGCATGCA | 0.161 ± 0.026
93 | GCTGAGAA | -0.111 ± 0.028
94 | CACGTGTC | 0.377 ± 0.036
95 | CTCTCTCC | -0.18 ± 0.14
96 | GGAGGGAA | -0.0234 ± 0.062
97 | AGTCCTTC | -0.195 ± 0.04
98 | ATTCCAGA | 0.0163 ± 0.071
99 | ATAACATC | 0.236 ± 0.034
100 | AATACAAA | 0.28 ± 0.018

Row | Sequence | PBM 8-mer E-score
101 | GATGCTGA | -0.077 ± 0.021
102 | AGTATAAG | 0.273 ± 0.061
103 | AATTTGGT | -0.00788 ± 0.03
104 | CAATGTGA | 0.146 ± 0.013
105 | ACATACGC | 0.0353 ± 0.028
106 | GATCGGTA | 0.0193 ± 0.038
107 | CTCTATCA | -0.0317 ± 0.017
108 | CGCCCCAG | 0.0339 ± 0.02
109 | AATAATTA | 0.28 ± 0.019
110 | CAGCATGG | 0.258 ± 0.074
111 | TAATGACA | 0.25862 ± 7.8e-05
112 | ACCTGTGC | -0.0312 ± 0.029
113 | GAGACAAC | 0.00299 ± 0.013
114 | ATGTTTAG | 0.22 ± 0.022
115 | CCTATTCG | -0.105 ± 0.0044
116 | AGGGCGGA | -0.101 ± 0.0044
117 | AGTGAATA | -0.07056 ± 0.00064
118 | ATGGGGCG | 0.25 ± 0.0057
119 | CCCTCCCC | 0.142 ± 0.11
120 | CCGGTCCC | -0.358 ± 0.035
121 | CTATCTTC | 0.0745 ± 0.024
122 | CATATATA | 0.277 ± 0.012
123 | AGCCCAAC | 0.0919 ± 0.041
124 | ACTAAATC | -0.0199 ± 0.085
125 | AATACCTA | 0.244 ± 0.03

Row | Sequence | PBM 8-mer E-score
126 | CTAAGGTC | -0.029 ± 0.12
127 | CCGCTTGC | -0.142 ± 0.036
128 | AAAAAGGC | 0.00635 ± 0.045
129 | CAATAATA | 0.247 ± 0.045
130 | CACATCCA | 0.103 ± 0.042
131 | CGCAAATC | -0.0745 ± 0.17
132 | AAAAAGCT | 0.282 ± 0.011
133 | AGTATACA | 0.218 ± 0.026
134 | AGATTGCA | 0.0232 ± 0.053
135 | CTTGTATC | 0.141 ± 0.019
136 | CGAGGTTC | -0.105 ± 0.037
137 | CGTGATCC | -0.0859 ± 0.026
138 | AAATTATC | 0.199 ± 0.084
139 | AATATTAT | 0.246 ± 0.036
140 | CATAAAAG | -0.0196 ± 0.1
141 | AAACTGTA | 0.00471 ± 0.023
142 | GTTATATA | 0.264 ± 0.022
143 | CGCGCTGA | 0.00249 ± 0.09
144 | CAAATTTG | 0.117 ± 0.032
145 | GCACCTAC | -0.194 ± 0.0063
146 | ACATAATG | 0.193 ± 0.064
147 | GGACGCAA | 0.0641 ± 0.04
148 | CTGTTAAC | 0.0735 ± 0.0019
149 | AAGAGCCT | 0.00281 ± 0.074
150 | CGCCCACA | 0.216 ± 0.018

Row | Sequence | PBM 8-mer E-score
151 | GTCAATTA | 0.0735 ± 0.075
152 | TATGAATA | 0.169 ± 0.078
153 | CGCATACA | 0.0225 ± 0.14
154 | AAAAGTGG | 0.159 ± 0.0062
155 | ACATAATA | 0.262 ± 0.075
156 | AACTATAA | 0.199 ± 0.015
157 | GCATGTGA | 0.183 ± 0.082
158 | AACACATA | 0.257 ± 0.046
159 | AGTGGTAA | 0.0408 ± 0.025
160 | AATTAGTC | 0.0516 ± 0.035
161 | ATCTCACA | 0.141 ± 0.066
162 | GTTAAATA | 0.296 ± 0.026
163 | CATAATGA | 0.1647 ± 0.0015
164 | AATTAATC | 0.207 ± 0.009
165 | AACTATTC | -0.0563 ± 0.067
166 | CACATCTC | -0.00875 ± 0.02
167 | AGATGTTG | -0.146 ± 0.015
168 | GTATAAAA | 0.278 ± 0.035
169 | AATCTATA | 0.147 ± 0.091
170 | GAGCTATC | 0.0105 ± 0.011
171 | CCCCAAGA | 0.144 ± 0.023
172 | CATATAGG | 0.145 ± 0.0097
